A short description of assay [1]: APR_HepG2_P-H2AX_72hr: Apredica 72-hour HepG2 Assay for H2AX Phosphorylation (AID 2282916).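 Also: phospho-histone H2A.x immunostain intensity per cell marking DNA damage.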 The conditions noted are these: imaging, actives raise or lower the signal. In a few lines: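 HepG2 cells treated 72 h at 0.39–200 uM, 0.5% DMSO final, duplicates. Formaldehyde-fixed, Triton-permeabilised, immunostained for phospho-H2A.x with Hoechst; fluorescence imaged at 20x, bidirectional fit versus DMSO.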

A short description of assay [2]: APR_HepG2_MitoMembPot_72hr: Apredica 72-hour HepG2 Assay for Mitochondrial Membrane Potential (AID 2282917). Particulars: imaging, actives raise or lower the signal. In a few lines: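 HepG2 cells dosed 72 hr with compound at 0.39–200 uM in duplicate, 0.5% v/v DMSO final. Mitochondria stained with 250 nM MitoTracker Red CMXRos for 30 min before formaldehyde fixation, imaged by high-content fluorescence; bidirectional fit versus DMSO.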

Assay [3] is described as follows: APR_HepG2_MitoticArrest_72hr: Apredica 72-hour HepG2 Assay for Mitotic Arrest (AID 2282918). Particulars: high-content imaging, actives raise or lower the signal. In a few lines: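 HepG2, 72 hr exposure, 0.39–200 uM in duplicate, 0.5% v/v DMSO final. Formaldehyde-fixed, Triton-permeabilized, anti-phospho-histone H3/FITC plus Hoechst. ArrayScan imaging at 20x; curves fit bidirectionally against DMSO baseline.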

A short description of assay [4]: APR_HepG2_MicrotubuleCSK_72hr: Apredica 72-hour HepG2 Assay for Microtubule CSK Stabilty (AID 2282919). The conditions noted are these: HepG2 microtubule cytoskeleton, high-content imaging, actives raise or lower the signal. The essentials:
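HepG2 cells were exposed 72 hr to compound at 0.39–200 uM in duplicate (0.5% DMSO final), then fixed and permeabilized. Alpha-tubulin immunofluorescence was imaged by high-content microscopy, with bidirectional fitting against DMSO and taxol as positive control.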

The nature of assay [5]: APR_HepG2_P-H2AX_24hr: Apredica 24-hour HepG2 Assay for H2AX Phosphorylation (AID 2282920). The conditions noted are these: high-content imaging, actives raise or lower the signal. The essentials: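 HCS fluorescence imaging of phospho-H2A.x immunostain (with Hoechst 33342 nuclear counterstain) in HepG2 after 24 hr compound exposure; 10 concentrations, 0.39–200 uM, duplicate wells, 0.5% v/v DMSO. Gain or loss of signal fitted relative to DMSO baseline.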

Assay [6] is described as follows: APR_HepG2_StressKinase_72hr: Apredica 72-hour HepG2 Assay for Stress Kinase (AID 2282921). Particulars: HepG2 stress kinase (phospho-c-Jun) imaging, actives raise or lower the signal. In a few lines: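 HepG2 cells treated 72 hr with 0.39–200 uM compound, 0.5% v/v DMSO, duplicate wells. After formaldehyde fixation and Triton permeabilization, stained with anti-phospho-c-Jun (1:500) and Cy3 secondary, imaged at 20x. Fitted in both directions against DMSO.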

The nature of assay [7]: APR_HepG2_StressKinase_24hr: Apredica 24-hour HepG2 Assay for Stress Kinase (AID 2282922). Particulars: HepG2 stress kinase (phospho-c-Jun) imaging, actives raise or lower the signal. The essentials:
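HepG2 cells exposed 24 h to 0.39–200 uM compound in duplicate (0.5% v/v DMSO final). Cells fixed in 3.7% formaldehyde, permeabilized and immunostained for phospho-c-Jun; read by high-content fluorescence imaging, fitted bidirectionally against DMSO.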

A short description of assay [8]: APR_HepG2_p53Act_72hr: Apredica 72-hour HepG2 Assay for p53 Activation (AID 2282923).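 Also: average cellular p53 protein immunofluorescence intensity in HepG2 cells.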 The conditions noted are these: high-content imaging, actives raise or lower the signal. In a few lines:
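HepG2 cells exposed 72 h to 0.39–200 uM in 0.5% DMSO, duplicates. Fixed, permeabilized cells immunostained for p53 (Cy5) with Hoechst; imaged at 20x, fluorescence analyzed bidirectionally against DMSO.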

The nature of assay [9]: APR_HepG2_MitoMass_72hr: Apredica 72-hour HepG2 Assay for Mitochondrial Mass (AID 2282924).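 Also: MitoTracker Red CMXRos stain intensity per cell imaged as mitochondrial mass.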 Particulars: high-content imaging, actives raise or lower the signal. In a few lines:
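HepG2 cells dosed 72 hr at 0.39–200 uM (0.5% DMSO), in duplicate. MitoTracker Red CMXRos 250 nM loaded 30 min before formaldehyde fixation; high-content fluorescence imaging, bidirectional fit versus DMSO.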

A short description of assay [10]: APR_HepG2_NuclearSize_72hr: Apredica 72-hour HepG2 Assay for Nuclear Size (AID 2282925). The conditions noted are these: high-content imaging, actives raise or lower the signal. In a few lines:
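HepG2 cells dosed 72 h at 0.39–200 uM (10 concentrations, duplicate) in 0.5% v/v DMSO final. Fixed, Hoechst 33342-stained nuclei imaged; nuclear diameter measured by automated image analysis. Bidirectional fit versus DMSO.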

The source made the active and inactive calls. The calls were made as follows: active = hit-call score of the fitted dose curve at least 0.9, where 1 is the maximum; inactive = score below 0.9.

We go through 18 molecules from PubChem BioAssay (EPA / NIEHS).

The AC50 is the concentration at which the activity in the assay is half-maximal. `CCOP(=S)(Oc1cnc(C(C)(C)C)nc1)OC(C)C` (stereo not given): the result in assay [1], in assay [2], in assay [3], in [5], in [6] and in [7] was inactive. The result in [8], in [9] and in assay [10] was inactive. Also, the concentration at half-maximal activity (AC50) in assay [4] was 66.5 µM (active).

With `CCCCSP(=O)(SCCCC)SCCCC`, the call in assay [1], in assay [3], in assay [4], in [5], in assay [6] and in assay [7] was inactive. The molecule was called inactive in assay [8], in assay [9] and in assay [10]. In addition, in assay [2], the half-maximal activity concentration (AC50) was 157 µM (active).

Consider `COc1cccc(C(=O)NN(C(=O)c2cc(C)cc(C)c2)C(C)(C)C)c1C`, for which the result in assay [1], in assay [2], in assay [3], in [4], in assay [5] and in [6] was inactive. The result in assay [7], in [8], in [9] and in assay [10] was inactive.

Consider `CCOP(=S)(OCC)Oc1ccc2c(C)c(Cl)c(=O)oc2c1`, for which the figures for the AC50 in assay [1], in assay [3] and in assay [4] were 100 µM (active), 93.2 µM (active) and 40.5 µM (active), respectively. Also, the result in assay [2], in assay [5], in assay [6], in assay [7], in [8] and in [9] was inactive. Besides, the molecule was called inactive in assay [10].

For `COc1ccc(C(=CC(=O)N2CCOCC2)c2ccc(Cl)cc2)cc1OC`, the outcome in assay [1], in assay [2], in [3], in assay [4], in assay [5] and in [6] was inactive. Further, the call in [7], in assay [8], in assay [9] and in assay [10] was inactive.

In the case of `CCOP(=O)(NC(C)C)Oc1ccc(SC)c(C)c1` (stereo not given), the outcome in assay [1], in assay [3], in assay [4], in assay [5], in [6] and in assay [7] was inactive. For the same molecule, the call in [8], in assay [9] and in assay [10] was inactive. In addition, in assay [2], the AC50 was 50.5 µM (active).

On to `Cc1cc(C2CC2)nc(Nc2ccccc2)n1`, for which the AC50 is 51.8 µM (active) in assay [1], 70.1 µM (active) in [3] and 56.9 µM (active) in [4]. Moreover, the outcome in assay [2], in [5], in assay [6], in [7], in assay [8] and in assay [9] was inactive. The call in [10] was inactive.

For the molecule `CCC(CC)Nc1c([N+](=O)[O-])cc(C)c(C)c1[N+](=O)[O-]`, the call in [1], in [2], in [3], in assay [5], in assay [6] and in assay [7] was inactive. The outcome in assay [8], in [9] and in assay [10] was inactive. In addition, the AC50 in [4] was 108 µM (active).

As to `CNC(=O)ON=C(C)SC`, the result in assay [1], in assay [2], in [3], in assay [4], in [5] and in assay [6] was inactive. The molecule was classed as inactive in assay [7], in assay [8], in assay [9] and in assay [10].

For `CSC1=N[C@@](C)(c2ccccc2)C(=O)N1Nc1ccccc1`, the molecule was classed as inactive in [1], in [2], in assay [3], in assay [5], in [6] and in [7]. The molecule was called inactive in assay [8], in assay [9] and in assay [10]. For the same molecule, the AC50 in assay [4] was 38.6 µM (active).

On to `O=c1ccc(=O)[nH][nH]1`, for which the result in assay [1], in [2], in [3], in assay [4], in [5] and in assay [6] was inactive. The molecule was classed as inactive in assay [7], in assay [8], in [9] and in assay [10].

On to `CCCCOC(=O)c1ccccc1C(=O)O`, for which the molecule was called inactive in assay [1], in [2], in assay [3], in assay [4], in assay [5] and in [6]. The molecule was classed as inactive in assay [7], in assay [8], in assay [9] and in [10].

`S=C1NCCN1`: the outcome in assay [1], in [2], in assay [3], in assay [4], in assay [5] and in assay [6] was inactive. The call in [7], in assay [8], in [9] and in assay [10] was inactive.

With `CC(C)=CC1C(C(=O)OCN2C(=O)C3=C(CCCC3)C2=O)C1(C)C` (stereo not given), the result in [1], in [2], in [3], in assay [4], in [6] and in assay [7] was inactive. In addition, the molecule was classed as inactive in [8], in [9] and in assay [10]. Also, in assay [5], the AC50 was 99.3 µM (active).

In the case of `CC[C@H](C)[C@H]1O[C@]2(C=C[C@@H]1C)C[C@@H]1C[C@@H](C/C=C(\C)[C@@H](O[C@H]3C[C@H](OC)[C@@H](O[C@H]4C[C@H](OC)[C@@H](NC)[C@H](C)O4)[C@H](C)O3)[C@@H](C)/C=C/C=C3\CO[C@@H]4[C@H](O)C(C)=C[C@@H](C(=O)O1)[C@]34O)O2`, the call in assay [1], in assay [3], in assay [4], in [5], in assay [6] and in [7] was inactive. Besides, the call in [8], in [9] and in assay [10] was inactive. Also, in [2], the AC50 is 0.16 µM (active).

Consider `CCCCOC(=O)[C@@H](C)Oc1ccc(Oc2ccc(C#N)cc2F)cc1`, for which the call in assay [1], in [2], in [3], in assay [4], in assay [5] and in assay [6] was inactive. In addition, the outcome in assay [7], in [8], in assay [9] and in assay [10] was inactive.

In the case of `Cc1nn(-c2cc(NS(C)(=O)=O)c(Cl)cc2Cl)c(=O)n1C(F)F`, the result in assay [1], in [2], in assay [3], in assay [4], in assay [5] and in assay [6] was inactive. Also, the molecule was called inactive in assay [7], in assay [8], in assay [9] and in assay [10].

`Nc1nc(N)nc(NC2CC2)n1`: the molecule was called inactive in assay [1], in assay [2], in [3], in assay [4], in assay [5] and in assay [6]. Besides, the result in assay [7], in [8], in [9] and in assay [10] was inactive.
